Shiga toxin inh – blocks Shiga toxin action in Vero cells | AID 2315 | inhibition, % at 38.7 µM | Vero cells, Shiga toxin protein synthesis inhibition reporter | 290,000 compounds, 9.2% hits; in the data active = inhibition mostly above about 28%, no sharp cut-off; inactive = mostly below about 43%; note: 0% is about no effect
Pf growth 96h – P. falciparum growth inhibition at 96 hours. Potency, µM (highest dose often 28.7 µM), for inactives: top-dose activity change, negative = inhibition, usual class: inhibitors. AID 504834. P. falciparum luciferase reporter growth, 96 h. 320,000 compounds, 6.9% hits; note: potency is the fitted concentration of half-maximal effect; % is set by controls: 0 for no effect and ±100 for the full control effect
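96 h incubation, 37 C, 5% CO2, of luciferase-reporter P. falciparum-infected RBCs (2% hematocrit, 0.05% parasitemia final) with test compounds; endpoint luminescence.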
Cycloheximide cs – counter-screen for Shiga toxin inhibitors: cycloheximide protein synthesis inhibition; AID 2314; max response, %; cell reporter, cycloheximide protein synthesis inhibition counterscreen; 300,000 compounds, 12% hits; in the data active = max response mostly above about 13%, no sharp cut-off; inactive = mostly below about 14%; note: read at 38.3 µM for the half of the compounds with a filed dose; 0% is about no effect
Pf growth 48h – inhibits P. falciparum growth in the first generation, 48 h; P. falciparum luciferase growth in erythrocytes, 48 h; Potency, µM (doses to about 28.7 µM), inactives show top-dose activity change, negative = inhibition, actives largely listed as inhibitors; 310,000 compounds, 5.9% hits; note: potency is the fitted concentration of half-maximal effect; % is set by controls: 0 for no effect and ±100 for the full control effect
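Growth was read as firefly luciferase luminescence after a 48 h, 37 C, 5% CO2 exposure of compounds to reporter-bearing P. falciparum cultures (0.1% parasitemia, 2% hematocrit final) in Albumax-supplemented RPMI 1640.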
An asterisk follows results filed as active; [ ] = another dose, or the depositor's remark. Rows were chosen to be rich in hits. Some 21% of all compounds tested hit in one or more screens of this group. Unless noted, calls come from the whole dose curve; as a rule, active = well fitted inhibition curve with a large enough effect; inconclusive = small, poorly fitted or top-dose-only effect, or another doubt; inactive = no such curve, though single readings can be large or run the other way.

`CCCCNc1c(-c2ccc(-c3ccc(C(C)=O)cc3)c(OC)c2)nc2cnccn12` gave Pf growth 96h inconclusive and Pf growth 48h 9.28µM*.
For Cc1nnc(SCC(=O)NC2CCCCC2)[nH]c1=O the results were Shiga toxin inh -3.0, Pf growth 96h 14.6%, Cycloheximide cs -2.3 and Pf growth 48h 30.5%.
`O=C(NCC1CCCO1)c1sc2cc(Cl)ccc2c1Cl` (configuration not stated) gave Shiga toxin inh 76.1*, Pf growth 96h inconclusive, Cycloheximide cs 54.0* and Pf growth 48h 128.2%.
For S=C1NC2(CCS1)Oc1ccccc1C1CC(c3ccccc3)=NN12 (configuration not stated) the results were Shiga toxin inh 70.4*, Pf growth 96h inconclusive, Cycloheximide cs 32.8* and Pf growth 48h inconclusive.
`CCc1sc(C(=O)NCc2ccco2)cc1Br` gave Pf growth 96h 10.4µM*, Cycloheximide cs 18.7* and Pf growth 48h 1.0%.
`Cc1ccc(NC(=O)CC2SC(=O)N(c3ccccc3)C2=O)cc1` (configuration not stated) gave Shiga toxin inh 50.9*, Pf growth 96h -19.5%, Cycloheximide cs 26.7* and Pf growth 48h -8.4%.
COc1ccc2cc3c(nc2c1)OCC3 was read as Shiga toxin inh 101.9*, Pf growth 96h 0.0%, Cycloheximide cs 20.0* and Pf growth 48h 38.8%.
Screening O=c1cc(-c2ccccc2Cl)oc2c(NS(=O)(=O)c3ccccc3OC(F)(F)F)ccc(O)c12 returned Shiga toxin inh 17.6, Pf growth 96h inconclusive, Cycloheximide cs -1.9 and Pf growth 48h inconclusive.
COC(=O)CCC(=O)OC1(C)C(=O)C=C2C=C(C3CC3)N(Cc3ccc4c(c3)OCO4)C=C2C1=O (configuration not stated) was read as Shiga toxin inh -5.0, Pf growth 96h 13.1µM*, Cycloheximide cs -0.6 and Pf growth 48h inconclusive.
CCOc1ccc(C(=O)OCC(=O)N2CCCC2)cc1 was read as Shiga toxin inh 58.9*, Pf growth 96h 27.4%, Cycloheximide cs 27.2* and Pf growth 48h 57.9%.
Cc1nn(C)cc1CNC(=O)C1(C)CC1(Cl)Cl (configuration not stated) was read as Shiga toxin inh 8.8, Pf growth 96h 21.3%, Cycloheximide cs -2.4 and Pf growth 48h -6.8%.
CC(=O)c1cccc(NC(=O)NC(C)C2CCCO2)c1 (configuration not stated) was read as Shiga toxin inh -4.8, Pf growth 96h inconclusive, Cycloheximide cs 2.7 and Pf growth 48h 4.7%.
`CCCCn1c(O)c(/C(C)=N/NC(=O)Nc2ccccc2)c(=O)[nH]c1=O` gave Shiga toxin inh 38.8*, Pf growth 96h 49.3%, Cycloheximide cs 30.5* and Pf growth 48h 44.9%.
`O=C(O)[C@H]1CCCC[C@H]1C(=O)Nc1ccc(Nc2ccccc2)cc1` gave Shiga toxin inh 12.5, Pf growth 96h -8.0%, Cycloheximide cs -2.5 and Pf growth 48h -1.6%.
C=CCc1ccc(OCCCOc2ccc(C)c(C)c2)c(OC)c1 was read as Shiga toxin inh -4.7, Pf growth 96h 4.5% and Cycloheximide cs -3.1.
`O=C(Nc1ccc(F)cc1)C1CCN(S(=O)(=O)c2cccc3nonc23)CC1` gave Shiga toxin inh -15.5, Pf growth 96h -10.1%, Cycloheximide cs 1.1 and Pf growth 48h -5.1%.
For CCOC(=O)c1cccc(NC(=O)C2CCCN(c3nnc(N4CCCC4=O)s3)C2)c1 (configuration not stated) the results were Shiga toxin inh -0.7, Pf growth 96h inconclusive, Cycloheximide cs -1.4 and Pf growth 48h inconclusive.
For COc1cc(C(=O)OCC(=O)c2c[nH]c3ccccc23)ccc1OCC(=O)N1CCOCC1 the results were Shiga toxin inh -12.1, Pf growth 96h inconclusive, Cycloheximide cs -3.4 and Pf growth 48h inconclusive.
COc1cccc(CN2CC(C(=O)NCCOc3ccccc3)CCC2=O)c1 (configuration not stated) was read as Shiga toxin inh 17.0, Pf growth 96h inconclusive, Cycloheximide cs 19.5* and Pf growth 48h -7.2%.
For CC1(C)NC(=O)N(CCOCCOc2ccccc2-c2ccccc2)C1=O the results were Shiga toxin inh -6.8, Pf growth 96h 0.0%, Cycloheximide cs 1.7 and Pf growth 48h 33.7%[5.75 µM].
Cc1c(F)c(F)c(COC(=O)C2C(/C=C(\Cl)C(F)(F)F)C2(C)C)c(F)c1F (configuration not stated) was read as Shiga toxin inh -3.2 and Cycloheximide cs 9.7.
Cc1cccc(NC(=O)CCc2ccccc2)c1 was read as Shiga toxin inh 111.1, Pf growth 96h -22.6%, Cycloheximide cs 54.4* and Pf growth 48h 171.4%.
For COc1ccc(C(=O)Nc2ccccc2N2CCOCC2)cc1S(=O)(=O)N1CCOCC1 the results were Pf growth 96h 1.85µM* and Pf growth 48h 5.86µM*.
Screening Fc1ccc(F)c(NC(=S)NCCc2ccccc2)c1 returned Shiga toxin inh 95.8*, Pf growth 96h 42.3%, Cycloheximide cs 30.0* and Pf growth 48h 6.4%.
For O=C(c1cc2cc(F)ccc2[nH]1)N(Cc1cccnc1)CC1CCCN(C2CCCCC2)C1 (configuration not stated) the results were Shiga toxin inh -3.7, Pf growth 96h inconclusive, Cycloheximide cs 0.6 and Pf growth 48h 2.62µM*.
`COC(=O)C1(C)NC(c2cccc(C)c2)C2C(=O)N(c3ccc(F)cc3)C(=O)C21` (configuration not stated) gave Shiga toxin inh -7.3, Pf growth 96h 3.7µM*, Cycloheximide cs -5.1 and Pf growth 48h -4.0%.
Screening O=C(NCc1nc2ccccc2[nH]1)C1=C[C@@H](c2ccccc2)C[C@@H](OCCCCO)O1 returned Shiga toxin inh -4.9, Pf growth 96h -22.4%, Cycloheximide cs -1.5 and Pf growth 48h 0.0033µM*.
Screening COc1ccc([C@H]2CC(=O)C=C(c3cccc(CO)c3)C2)cc1 returned Pf growth 96h inconclusive and Pf growth 48h -29.5%.
`O=C1C2CC=C(Cl)CC2C(=O)N1CCN1CCOCC1` (configuration not stated) gave Shiga toxin inh -16.4, Pf growth 96h 2.0% and Cycloheximide cs -3.5.
CC1CN(S(=O)(=O)c2cccc(C(=O)Nc3cc(Cl)ccc3N3CCOCC3)c2)CC(C)O1 (configuration not stated) was read as Pf growth 96h 9.28µM* and Pf growth 48h 9.28µM*.
Screening CCOC(=O)/C(C#N)=C/c1cn(CCOc2ccc(OC)cc2)c2ccccc12 returned Shiga toxin inh -2.8, Pf growth 96h 21.8%, Cycloheximide cs 10.2 and Pf growth 48h inconclusive.
`Nc1ccc2nc(-c3ccccc3)c(-c3ccccc3)nc2c1` gave Shiga toxin inh 18.6, Pf growth 96h inconclusive, Cycloheximide cs -4.9 and Pf growth 48h -1.1%.
`CCN1CNC(=S)N(C(C)c2ccccc2)C1` (configuration not stated) gave Shiga toxin inh -5.0, Pf growth 96h 27.2%, Cycloheximide cs -3.7 and Pf growth 48h 6.6%.
For COc1ccc(C/C(N)=N/OC(=O)c2cccs2)cc1 the results were Shiga toxin inh 38.4, Pf growth 96h 3.1%, Cycloheximide cs 18.8 and Pf growth 48h 46.1%.

Compound activity: PubChem BioAssay, National Center for Advancing Translational Sciences (NCATS)
